Data from PubChem BioAssay.

assay: compounds binding Alexa647 anti-His antibody – biochemical, small-molecule microarray, 635 nm fluorescence, artefact control for SMM control protein annotation, primary screen (AID 1128); settings: higher = more signal;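 further: score merges feature fluorescence with signal-to-noise for each printed compound spot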

Question: With Cc1ccc(S[C@]2(C(=O)NCCCN(C)C)CC(=O)N(C3CCCCC3)[C@@H]2c2ccc(CO)cc2I)cc1 as the molecule, how does the composite z-score read?
Answer: Its composite z-score is 0.731.

Question: Which composite z-score does the source give for O=C1C2C=CC(C(O)C#Cc3ccccc3)N(Nc3ccccc3)C2C(=O)N1c1ccccc1 (stereo unspecified) here?
Answer: Its composite z-score is 1.1.

Question: Which composite z-score does the source give for O=C1NC(=O)C2C1C=CC(C(O)C=Cc1ccc([N+](=O)[O-])cc1)N2Nc1ccccn1 (stereo unspecified) here?
Answer: Its composite z-score is 2.75.

Question: With Cc1ccc(S(=O)(=O)N[C@H]2COC(=O)CC=C[C@H](C)COC(=O)N[C@@H](C)C(=O)CC=C[C@@H]2C)cc1 as the molecule, how does the composite z-score read?
Answer: The composite z-score was -0.45.

Question: Which composite z-score does the source give for Cc1ccc(N2C(=O)c3ccccc3[C@](C)(C(=O)NCC(C)C)[C@@H]2c2ccc(CO)cc2)nc1 here?
Answer: The composite z-score was -1.02.

Question: With O=C1C2C=CC(C(O)c3ccccc3)N(n3cnnc3)C2C(=O)N1Cc1ccccc1 (stereo unspecified) as the molecule, how does the composite z-score read?
Answer: Its composite z-score is 0.0968.

Question: For COc1cc([C@@H]2N[C@H](C(=O)O)Cc3c2[nH]c2ccccc32)cc(OC)c1OC, which composite z-score is on record?
Answer: The composite z-score was 0.386.

Question: Which composite z-score does the source give for C=CCNC(=O)[C@H]1[C@@H]2C(=O)O[C@@H](c3ccccc3)[C@@H](c3ccccc3)N2[C@@H](c2ccc(O)cc2)[C@]12C(=O)Nc1ccc(C#CCNC(N)=O)cc12 here?
Answer: Its composite z-score is -1.09.

Question: Which composite z-score does the source give for CCC#CCN(Cc1ccccc1Br)[C@H](/C=C/c1ccccc1)[C@@H](O)Cc1ccccc1 here?
Answer: Its composite z-score is 0.017.

Question: With CCCC=C(CCC)[C@@H](NC(=O)c1ccccc1)c1ccccc1 as the molecule, how does the composite z-score read?
Answer: Its composite z-score is -0.697.

Question: For CO[C@H]1O[C@H](CO)[C@@H](OC(=O)CCc2ccccc2)[C@@H]2OC(=O)[C@H](Cc3cccc(Br)c3)C/C=C/C[C@@H](Cc3cccc(Br)c3)C(=O)O[C@@H]12, which composite z-score is on record?
Answer: Its composite z-score is 0.345.

Question: For C=CCC(OC(C)=O)[C@@H]1[C@@H](N(Cc2cccc3ccccc23)C(=O)c2ccc(C)cc2)c2cc(OCCCO)ccc2N1C(=O)c1ccc(-c2ccccc2)cc1 (stereo partly specified), which composite z-score is on record?
Answer: Its composite z-score is -0.215.

Question: With Cc1ccc(N2C(=O)c3ccccc3[C@](C)(C(=O)O)[C@@H]2c2ccc(CO)cc2)nc1 as the molecule, how does the composite z-score read?
Answer: Its composite z-score is -0.763.

Question: With C[C@@H]1CC[C@H]2C(=O)N3[C@@H](CC[C@@H](C)[C@@H]3c3cccc(N4CCOCC4)c3)C(=O)N2[C@H]1c1cccc(N2CCOCC2)c1 as the molecule, how does the composite z-score read?
Answer: Its composite z-score is 0.181.

Question: For Cc1ccc(S[C@]2(C(=O)NCCN3CCOCC3)CC(=O)N(C3Cc4ccccc4C3)[C@@H]2c2ccc(CO)cc2I)cc1, which composite z-score is on record?
Answer: The composite z-score was 0.0031.

Question: Which composite z-score does the source give for N#Cc1ccc(NN2C(C(O)c3ccc(I)cc3)C=CC3C(=O)N(c4ccccc4)C(=O)C32)cc1 (stereo unspecified) here?
Answer: The composite z-score was 1.33.

Question: For CCOC(=O)[C@H]1C/C=C/C[C@H](C(=O)OCC)C(=O)O[C@H]2[C@@H](OC)O[C@H](CO)[C@@H](OC(=O)Nc3ccc(Br)cc3)[C@@H]2OC1=O, which composite z-score is on record?
Answer: Its composite z-score is 0.441.

Question: Which composite z-score does the source give for C[C@@H]1C=CCC(=O)OC[C@H]2O[C@@H](C=C[C@@H]2O)[C@H](C)C=CCC(=O)OC[C@H]2O[C@H]1C=C[C@@H]2O here?
Answer: The composite z-score was 0.106.

Question: With CO[C@@H]1COC(=O)[C@H](C)NC(=O)CC=C[C@@H](C)[C@H](NS(=O)(=O)c2ccc(C)cc2)COC(=O)CC=C[C@@H]1C as the molecule, how does the composite z-score read?
Answer: The composite z-score was 0.373.

Question: Which composite z-score does the source give for C=C(CCCC)/C(=C/C[C@@H](OC(=O)c1ccncc1)c1cccc(OCCO)c1)c1cc(C(=O)OC)ccc1OC here?
Answer: Its composite z-score is 0.541.

Question: With [N-]=[N+]=NCc1ccccc1C[C@]1(C(N)=O)N=C(c2ccc(OCCCO)cc2)O[C@H]1c1ccccc1CN=[N+]=[N-] as the molecule, how does the composite z-score read?
Answer: The composite z-score was 3.15.

Question: For CCCCO[C@H]1C[C@H]2C(Br)=C[C@@]1(CO)C(=O)[C@]21CO1, which composite z-score is on record?
Answer: The composite z-score was -0.487.

Question: Which composite z-score does the source give for CC(C)N1CC=CC23O[C@@H]4/C=C\CCCOC(=O)C4[C@H]2C(=O)N(CCCCCO)[C@@H]3C1=O (stereo partly specified) here?
Answer: The composite z-score was -2.21.

Question: Which composite z-score does the source give for CO[C@@H]1COC(=O)[C@H](C)NC(=O)CC=C[C@@H](C)[C@H](OC)COC(=O)[C@H](C)NC(=O)CC=C[C@H]1C here?
Answer: The composite z-score was 0.284.

Question: For CCOC(=O)C[C@H]1[C@H](OC(=O)Cc2ccc3c(c2)OCO3)[C@@H](NC(=O)c2ccc3ccccc3c2)c2cc(OCCCO)ccc2N1C(=O)Cc1ccc(OC)cc1, which composite z-score is on record?
Answer: Its composite z-score is -0.708.

Question: With CCCN1C(=O)[C@@]2(CCS(=O)(=O)c3ccccc3)N=C(c3ccc(OCCCO)cc3)O[C@H]2c2ccccc21 as the molecule, how does the composite z-score read?
Answer: The composite z-score was 2.79.

Question: For CCCC[C@@H]1C[C@H]1[C@@H](NC(=O)c1cccs1)c1ccc(Cl)cc1, which composite z-score is on record?
Answer: Its composite z-score is -0.492.

Question: Which composite z-score does the source give for C[C@H]1COC(=O)[C@@H]2CCCN2C(=O)[C@@H](C)COC(=O)[C@@H]2CCCN2C1=O here?
Answer: The composite z-score was -0.451.

Question: For [N-]=[N+]=NCc1ccccc1C[C@@]1(C(=O)O)N=C(c2ccc(OCCCO)cc2)O[C@@H]1c1ccccc1N=[N+]=[N-], which composite z-score is on record?
Answer: Its composite z-score is 1.36.

Question: For O=C1C2C=CC(C(O)C(c3ccccc3)c3ccccc3)N(Nc3ccc([N+](=O)[O-])cc3)C2C(=O)N1c1ccccc1 (stereo unspecified), which composite z-score is on record?
Answer: The composite z-score was 1.79.

Question: For CO[C@H]1COC(=O)[C@H](CCSC)NC(=O)CC=C[C@@H](C)COC(=O)[C@@H](OCc2ccccc2)C=C[C@@H]1C, which composite z-score is on record?
Answer: Its composite z-score is -0.155.

Question: With CCC(=O)[C@]12O[C@@]3([C@@H]4C(=O)OCC[C@@H]41)N(Cc1ccccc1)C(C)=C(C(=O)OC)[C@@H](c1ccccc1)N3C2=O as the molecule, how does the composite z-score read?
Answer: Its composite z-score is -0.97.

Question: Which composite z-score does the source give for COC(=O)[C@@]1(Cc2ccc(OC)cc2)[C@H]2c3cc(C(=O)N(C)C)n(CCc4ccc(OC)c(Br)c4)c3C[C@H]2CN1C(=O)c1ccccc1 here?
Answer: The composite z-score was 2.28.

Question: Which composite z-score does the source give for C#CCCCON=C1C[C@@H](O)[C@@H](O)[C@@H]2[C@@H]3C(=O)N(Cc4ccc5c(c4)OCO5)C(=O)[C@@H]3CC[C@H]12 here?
Answer: Its composite z-score is 0.833.

Question: For COC(=O)c1c(CC[C@@H](CO)NC(=O)N[C@H](Cn2cc(-c3cncn3C)nn2)C(C)C)oc(C(C)=O)c1C(=O)OC, which composite z-score is on record?
Answer: The composite z-score was 1.15.

Question: With CCOC(=O)C1=CC[C@@H](c2ccc(-c3ccc(OCc4ccccc4)cc3)c(OC)c2)N(S(=O)(=O)c2ccc(C)cc2)[C@H]1c1ccccc1 as the molecule, how does the composite z-score read?
Answer: The composite z-score was 1.07.
